Consider 19 compounds from the supplement of paper PMC6805474.

The test system of assay [1] is Schistosoma mansoni schistosomula (NMRI). In words: phenotypic severity score (0-4); higher = more antischistosomal effect, active = 2 or more. To be noted: 10 µM.
The test system of assay [2] is Schistosoma mansoni schistosomula (Liberian). In words: drug effect (1 - score/DMSO control score) (fraction); higher = more antischistosomal effect, active = 0.5 or more; extreme values may be limits of the assay. To be noted: 10 µM. The essentials: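 Liberian-strain Schistosoma mansoni schistosomula, mechanically transformed from cercariae and pre-incubated at least 12 h, were exposed in duplicate (50 per well, flat-bottom 96-well plates) to 10 µM compound in Medium 199 with 5% FCS at 37 °C, 5% CO2, with 0.1% DMSO control wells. Wells were scored visually (10×) at 24, 48 and 72 h on a quarter-point scale from 3 (normal) to 0 (dead). Drug effect was derived from the mean test-well score relative to the mean DMSO-control score. Negative values were set to zero, and plates were valid only if control wells averaged at least 2.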

Assay [3] has as its system Schistosoma mansoni schistosomula (LE). In words: XTT viability relative to DMSO control; higher = more viable (less active). The note with it: 72 h; 10 µM. The method, then: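 XTT/PMS was then added for a further 24 h (72 h total) and A450 was read. % viability = (sample - heat-killed control)/(DMSO control - heat-killed control) x 100, from duplicate wells in two independent experiments.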
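Wherever phenotypic severity score (0-4) is given: visual microscopic scoring of shape, motility and density changes versus 0.5% DMSO solvent controls, one point per descriptor, degeneracy or death scored 4, mean of duplicate wells.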

As to `COc1ccc(-c2cnc3cnc(-c4cccc(OC(C)C)c4)cn23)cc1`, the results for the phenotypic severity score in assay [1] (24 h), in assay [1] (48 h) and in assay [1] (72 h) were 2 (active), 4 (active) and 4 (active), respectively. Moreover, the drug effect in assay [2] (24 h) is 0.0455 (inactive); in assay [2] (48 h), < 0 (inactive); in assay [2] (72 h) it was 0.105 (inactive).

For the compound `O=C(Nc1ccc2c(c1)B(O)OC2)c1ccccc1C(F)(F)F`, the XTT viability in assay [3] came out at 71.1%. In addition, the phenotypic severity score in assay [1] (24 h), in assay [1] (48 h) and in assay [1] (72 h) was 0 (inactive) throughout. Further, the results for the drug effect in assay [2] (24 h), in assay [2] (48 h) and in assay [2] (72 h) were 0.1 (inactive), 0.0556 (inactive) and 0.167 (inactive), respectively.

In the case of `O=C(C1CCCCC1)N1CC(=O)N2CCc3ccccc3C2C1` (stereo not given), the XTT viability in assay [3] is 97.3%. For the same compound, the phenotypic severity score in assay [1] (24 h), in assay [1] (48 h) and in assay [1] (72 h) was 4 (active) each time. Also, the drug effect in assay [2] (24 h) is 0.3 (inactive); in assay [2] (48 h) it was 0.351 (inactive); in assay [2] (72 h) it was 0.556 (active).

On to `NS(=O)(=O)c1cncc(-c2ccc3nccc(-c4cn[nH]c4)c3n2)c1`, for which the XTT viability in assay [3] stood at 98.4%. Also, the phenotypic severity score in assay [1] (24 h), in assay [1] (48 h) and in assay [1] (72 h) was 0 (inactive) each time. The drug effect in assay [2] (24 h) was 0.135 (inactive); in assay [2] (48 h), 0.111 (inactive); in assay [2] (72 h), 0.312 (inactive).

Consider `COc1ccc(-c2nnc3ccc(-c4cccc(C(C)C)c4)cn23)cc1OC`, for which the XTT viability in assay [3] came to 14.7%. The phenotypic severity score in assay [1] (24 h) is 0 (inactive); in assay [1] (48 h) it was 2 (active); in assay [1] (72 h), 0 (inactive). For the same compound, the results for the drug effect in assay [2] (24 h), in assay [2] (48 h) and in assay [2] (72 h) were 0.1 (inactive), 0.167 (inactive) and 0.278 (inactive), respectively.

On to `CC1CS(=O)(=O)CCN1/N=C/c1ccc([N+](=O)[O-])o1` (stereo not given), for which the XTT viability in assay [3] was determined as 224%. The phenotypic severity score in assay [1] (24 h), in assay [1] (48 h) and in assay [1] (72 h) was 0 (inactive) in each case. Also, the figures for the drug effect in assay [2] (24 h), in assay [2] (48 h) and in assay [2] (72 h) were 0.3 (inactive), 0.278 (inactive) and 0.625 (active), respectively.

`O=C(COc1cccc(F)c1)Nc1nc(-c2ccccn2)cs1`: in assay [3], the XTT viability is 68.1%. Also, the phenotypic severity score in assay [1] (24 h), in assay [1] (48 h) and in assay [1] (72 h) was 0 (inactive) each time. The drug effect in assay [2] (24 h) is 0.0909 (inactive); in assay [2] (48 h) it was 0.1 (inactive); in assay [2] (72 h), 0.127 (inactive).

As to `Nc1nc(N)c2c3c(sc2n1)CN(Cc1ccccc1)CC3`, the XTT viability in assay [3] worked out at 131%. Further, the phenotypic severity score in assay [1] (24 h), in assay [1] (48 h) and in assay [1] (72 h) was 0 (inactive) in each case. Also, the drug effect in assay [2] (24 h) was 0.15 (inactive); in assay [2] (48 h) it was 0.278 (inactive); in assay [2] (72 h) it was 0.438 (inactive).

`c1ccc(-c2[nH]c3ccccc3c2C(c2ccccn2)N2CCCC2)cc1` (stereo not given): the XTT viability in assay [3] was -3.4%. In addition, the phenotypic severity score in assay [1] (24 h), in assay [1] (48 h) and in assay [1] (72 h) was 4 (active) in each case. Also, the drug effect in assay [2] (24 h), in assay [2] (48 h) and in assay [2] (72 h) was 1 (active) throughout.

For `CC(C)n1nc(-c2cc3c(Cl)cccc3[nH]2)c2c(N)ncnc21`, the XTT viability in assay [3] stood at 54.3%. Moreover, the phenotypic severity score in assay [1] (24 h), in assay [1] (48 h) and in assay [1] (72 h) was 4 (active) in each case. Further, the drug effect was 0.55 (active) in assay [2] (24 h), 0.667 (active) in assay [2] (48 h) and 1 (active) in assay [2] (72 h).

In the case of `CO[C@H]1/C=C/O[C@@]2(C)Oc3c(C)c(O)c4c(O)c(/c(=C/NN5CCN(C)CC5)c(O)c4c3C2=O)=N\C(=O)/C(C)=C\C=C/[C@H](C)[C@H](O)[C@@H](C)[C@@H](O)[C@@H](C)[C@H](OC(C)=O)[C@@H]1C`, in assay [3], the XTT viability was determined as 116%. The phenotypic severity score in assay [1] (24 h), in assay [1] (48 h) and in assay [1] (72 h) was 0 (inactive) throughout. For the same compound, the figures for the drug effect in assay [2] (24 h), in assay [2] (48 h) and in assay [2] (72 h) were 0.0455 (inactive), 0.05 (inactive) and 0.105 (inactive), respectively.

Take `CCOc1ccccc1NC(C)C(=O)Nc1cc(C(F)(F)F)ccc1N1CCOCC1` (stereo not given): the phenotypic severity score in assay [1] (24 h), in assay [1] (48 h) and in assay [1] (72 h) was 0 (inactive) in each case. Moreover, the values for the drug effect in assay [2] (24 h), in assay [2] (48 h) and in assay [2] (72 h) were 0.15 (inactive), 0.167 (inactive) and 0.312 (inactive), respectively.

Regarding `O=C1N(Cc2cc3ccccc3s2)CC2CN(Cc3ccccc3)CCN12` (stereo not given), the phenotypic severity score in assay [1] (24 h), in assay [1] (48 h) and in assay [1] (72 h) was 0 (inactive) in each case. For the same compound, the drug effect is 0.182 (inactive) in assay [2] (24 h), 0.3 (inactive) in assay [2] (48 h) and 0.236 (inactive) in assay [2] (72 h).

Turning to `CNc1snc(C)c1C(=O)NCCOc1ccc(OC)cc1`, the XTT viability in assay [3] was found to be 91.3%. The phenotypic severity score was 1 (inactive) in assay [1] (24 h), 0 (inactive) in assay [1] (48 h) and 0 (inactive) in assay [1] (72 h). The values for the drug effect in assay [2] (24 h), in assay [2] (48 h) and in assay [2] (72 h) were 0.0909 (inactive), 0.15 (inactive) and 0.127 (inactive), respectively.

For the compound `COc1cc(-c2cc(-c3ccc(S(C)(=O)=O)cc3)cnc2N)ccc1O`, the XTT viability in assay [3] was 139%. The phenotypic severity score in assay [1] (24 h) was 2 (active); in assay [1] (48 h), 1 (inactive); in assay [1] (72 h), 1 (inactive). In addition, the figures for the drug effect in assay [2] (24 h), in assay [2] (48 h) and in assay [2] (72 h) were 0.1 (inactive), 0.189 (inactive) and 0.152 (inactive), respectively.

Take `CC(C)(C(=O)Nc1ccc(F)cc1)n1cc(-c2ccccc2F)cn1`: the XTT viability in assay [3] turned out to be 128%. Besides, the phenotypic severity score in assay [1] (24 h), in assay [1] (48 h) and in assay [1] (72 h) was 0 (inactive) each time. The figures for the drug effect in assay [2] (24 h), in assay [2] (48 h) and in assay [2] (72 h) were 0.135 (inactive), 0.111 (inactive) and < 0 (inactive), respectively.

`COc1ccc(-c2nc(-c3cccc(NC(=O)Cc4ccc(F)cc4)c3)no2)cc1OC`: the XTT viability in assay [3] worked out at 137%. The phenotypic severity score in assay [1] (24 h) is 0 (inactive); in assay [1] (48 h), 0 (inactive); in assay [1] (72 h) it was 1 (inactive). Also, the drug effect in assay [2] (24 h) is 0.182 (inactive); in assay [2] (48 h), 0.2 (inactive); in assay [2] (72 h) it was 0.182 (inactive).

For `O=C([C@@H](c1ccc(Cl)cc1)c1cccnc1)N1CCN(c2ccc(C(F)(F)F)cc2)CC1`, in assay [3], the XTT viability came to 46.8%. For the same compound, the phenotypic severity score is 0 (inactive) in assay [1] (24 h), 2 (active) in assay [1] (48 h) and 4 (active) in assay [1] (72 h). The drug effect was 0.75 (active) in assay [2] (24 h), 0.722 (active) in assay [2] (48 h) and 0.75 (active) in assay [2] (72 h).

In the case of `O=C(NCc1nnc2n1CCCCC2)c1ccc(-c2ccc(F)cc2)o1`, the XTT viability in assay [3] was found to be 97.1%. In addition, the phenotypic severity score in assay [1] (24 h) is 1 (inactive); in assay [1] (48 h), 0 (inactive); in assay [1] (72 h) it was 0 (inactive). The drug effect was 0.136 (inactive) in assay [2] (24 h), 0.15 (inactive) in assay [2] (48 h) and 0.182 (inactive) in assay [2] (72 h).
